Assay outcomes deposited in PubChem BioAssay by National Center for Advancing Translational Sciences (NCATS).
Only some compounds are listed: those with a hit (about 12% of all), similar ones and a draw of the others.
HP1b chromo inh: HP1-beta chromodomain-methylated histone interaction inhibition. P83916. AlphaScreen HP1-beta / biotin-H3K9me3 peptide binding. Potency, µM (series often up to 114 µM), for inactives: at the highest dose activity change, negative = inhibition, actives largely listed as inhibitors. 390,000 tested, 0.56% active; also: nearly all actives have a fitted effect of over 70% in size
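Compound inhibition of the preformed complex between 50 nM HP1-beta and 50 nM biotinylated H3K9me3 peptide was read by AlphaScreen. Buffer was PBS pH 7.4 with 0.01% Tween-20. Incubations ran 30 min at room temperature, with 10 ug/mL donor/acceptor beads.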
Sfp inh: inhibitors of Bacillus subtilis Sfp phosphopantetheinyl transferase; Biochemical Sfp PPTase activity, qHTS; Potency, µM, without a hit: largest response in the series, negative = inhibition, most hits filed as inhibitors; 310,000 tested, 3.5% active; AID 1490;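 also: the enzyme is Sfp with the accession as filed and its product quenches rhodamine fluorescence; 0% = enzyme reaction without inhibitor and -100% = no enzyme wells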
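Step 1, compound plus 15 nM Sfp-PPTase, 15 min, room temperature. Step 2, add rhodamine-CoA (5 uM) and BHQ-2-YbbR (12.5 uM). Step 3, read 525/598 nm fluorescence at 0 and 30 min.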
L3MBTL1 block: L3MBTL1 (human) inhibition. Q9Y468. AlphaScreen L3MBTL1–H3K9me1 peptide binding. Potency, µM (doses to about 57.1 µM), for inactives: at the highest dose activity, negative = inhibition, usual class: inhibitors. 230,000 tested, 0.66% active. AID 485360; also: % is scaled to controls: 0 for no effect and ±100 for the full control effect; nearly all actives have a fitted effect of over 60% in size
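Displacement of a biotinylated histone H3(1-15) peptide monomethylated at Lys9 (75 nM) from L3MBTL1 (50 nM) was measured by AlphaScreen after a 30 min room-temperature compound incubation; cefsulodin titration served as intraplate control.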
BAZ2B block: blocks human BAZ2B. Q9UIF8. AlphaScreen BAZ2B-H3K14Ac peptide displacement. Potency, µM (highest dose often 114 µM), inactives show at the top dose activity change, negative = inhibition, usual class: inhibitors. 360,000 tested, 4.4% active; also: % is scaled to controls: 0 for no effect and ±100 for the full control effect; nearly all actives have a fitted effect of over 60% in size
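Complex of BAZ2B and biotin-H3K14Ac (50 nM apiece) forms over 30 min at RT, then faces library compounds up to 110 uM for another 30 min; AlphaScreen beads added, 20 min dark incubation, luminescence read.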
G9a block: G9a (human) methyltransferase inhibition; Potency, µM (series often up to 102 µM), for the others: at the highest dose activity, negative = inhibition, usual class: inhibitors; AID 504332; G9a H3K9 monomethylation, AlphaScreen, 2 h; 350,000 tested, 8.8% active; also: % is scaled to controls: 0 for no effect and ±100 for the full control effect; nearly all actives have a fitted effect of over 75% in size
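G9a (20 nM) was preincubated 15 min with compound, then reacted 2 h at room temperature with 500 nM biotin-H3K9 peptide and 20 µM SAM. Monomethyl-H3K9 detected by AlphaScreen using anti-H3K9me1 antibody.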
JMJD2A Tudor inh: blocks the human JMJD2A Tudor domain; AlphaScreen JMJD2A-Tudor / H3K4me3 peptide binding; Potency, µM (top dose mostly 114 µM), for the others: top-dose activity change, negative = inhibition, usual class: inhibitors; 390,000 tested, 4.4% active; also: % is scaled to controls: 0 for no effect and ±100 for the full control effect; nearly all actives have a fitted effect of over 50% in size
Target sequence (O75164 whole entry, looked up, the tested form may be a part): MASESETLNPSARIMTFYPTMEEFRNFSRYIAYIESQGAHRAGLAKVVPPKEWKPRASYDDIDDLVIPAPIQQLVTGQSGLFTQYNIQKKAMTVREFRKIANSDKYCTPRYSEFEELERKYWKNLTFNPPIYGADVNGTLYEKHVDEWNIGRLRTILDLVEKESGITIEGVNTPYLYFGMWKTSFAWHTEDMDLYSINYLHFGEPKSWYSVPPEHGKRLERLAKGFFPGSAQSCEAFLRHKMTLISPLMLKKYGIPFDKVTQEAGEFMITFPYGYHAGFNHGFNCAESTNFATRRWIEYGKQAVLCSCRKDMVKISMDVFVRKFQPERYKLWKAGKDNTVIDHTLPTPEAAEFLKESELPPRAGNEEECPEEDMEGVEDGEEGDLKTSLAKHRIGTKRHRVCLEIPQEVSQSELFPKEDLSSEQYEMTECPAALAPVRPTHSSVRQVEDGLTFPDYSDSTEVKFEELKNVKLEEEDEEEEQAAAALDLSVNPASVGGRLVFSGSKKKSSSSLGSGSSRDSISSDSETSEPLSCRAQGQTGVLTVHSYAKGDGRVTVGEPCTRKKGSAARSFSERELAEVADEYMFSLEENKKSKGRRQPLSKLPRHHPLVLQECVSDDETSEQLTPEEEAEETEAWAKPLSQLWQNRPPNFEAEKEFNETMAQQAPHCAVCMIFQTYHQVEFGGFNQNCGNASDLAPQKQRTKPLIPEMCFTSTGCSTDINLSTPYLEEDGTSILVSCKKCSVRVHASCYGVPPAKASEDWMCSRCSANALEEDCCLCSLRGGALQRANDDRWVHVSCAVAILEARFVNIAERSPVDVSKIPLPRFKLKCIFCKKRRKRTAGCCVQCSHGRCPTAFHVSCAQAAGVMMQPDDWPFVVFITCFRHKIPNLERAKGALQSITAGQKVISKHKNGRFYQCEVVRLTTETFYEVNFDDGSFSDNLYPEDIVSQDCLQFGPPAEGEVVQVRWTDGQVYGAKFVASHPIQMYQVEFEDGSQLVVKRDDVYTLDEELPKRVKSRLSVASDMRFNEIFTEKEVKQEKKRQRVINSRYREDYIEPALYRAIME
* hit, by the source's call; ? = inconclusive; . = not tested or not shown; [ ] = remark or other dose. Calls follow the shape of the dose curve; as a rule, active = well fitted curve in the direction sought with a large enough effect; inconclusive = small, poorly fitted or top-dose-only effect, or another doubt; inactive = no such curve, though single readings can be large; an effect the other way counts as inactive or inconclusive. Potency is read from the fitted curve at half-maximal effect.

SMILES	HP1b chromo inh	Sfp inh	L3MBTL1 block	BAZ2B block	G9a block	JMJD2A Tudor inh
Cc1nc(Nc2cccc(Cl)c2)c2oc3ccccc3c2n1	11%	-26%	.	-27%	71µM*	-9%
COc1ccc(C2C(C(=O)Nc3ccccc3OC)=C(C)Nc3c(C(=O)Nc4ccccc4)cnn32)c(OC)c1 (centres undefined)	22%	.	.	-2%[57.1 µM]	-23%[59 µM]	-23%
CCOc1ccccc1N1CCN(Cc2cnc(-c3ccccc3)[nH]2)CC1	-15%	11%	-30%	?	?	-34%
CN(CCCC[C@H](CNCc1ccc(-c2ccccc2)cc1)N1C[C@H](c2ccccc2)N(CCc2ccc(Cl)c(Cl)c2)C(=O)C1=O)Cc1ccc(-c2ccccc2)cc1	.	22µM*	.	?	?	.
COc1ccccc1NC(=O)C1=C(C)Nc2c(C(=O)Nc3ccc(C)cc3)cnn2C1c1cccc(OC)c1OC (centres undefined)	8%	.	.	0%[57.1 µM]	1%[59 µM]	-23%
Cc1c([S+](=O)([O-])N2CCN([S+](=O)([O-])c3c(F)cccc3F)CC2)sc2ccc(Cl)cc12	.	.	.	.	.	-18%
O=C(CSc1ccc2nnc(-c3cccs3)n2n1)N1CCCC1	47%	-21%	?	?	18µM*	-3%
Cc1cccc(OCC(=O)Nc2ccc(Cl)c(-c3nc4ccccc4[nH]3)c2)c1	34%	.	.	-4%	-2%[59 µM]	-22%
O=C(c1cc2c(s1)CCC2)N1C(=O)c2ccccc2S1(=O)=O	21%	-1%	8%	50µM*	40µM*	?
Cc1ccc(/C=C/C(=O)Oc2ccc(C#N)cc2)o1	.	14%	.	-2%	?	.
CN(C)c1ccc(NC(=O)CSc2nnc(-c3ccco3)c(-c3ccco3)n2)cc1	?	?	.	25µM*	25µM*	?
Cc1ccc(NC(=O)c2nnn(Cc3cccc(C(F)(F)F)c3)c2N)c(C)c1	36%	.	.	4%	9%[59 µM]	-7%
CCCn1nnnc1SCC(=O)Nc1sc(C)c(C)c1C#N	-5%	50µM*	.	2%	47%[12.7 µM]	-13%
Cc1ccc(NC2CCCN(C(=O)CCN3CCCCO3)C2)cc1C (centres undefined)	15%	9%	.	-29%	32µM*	-7%
COc1ccc(NC(=O)CN(C)CC(=O)N2CCCCCC2)cc1	24%	.	1%	27%	56µM*	14µM*
COc1ccc(C(=O)N2CCC(C(=O)N3CCN(c4ccccc4)CC3)CC2)cc1	22%	.	.	.	.	-6%
CCOc1ccc(/C=C2\SC(=S)N(N3C(=O)C4CC4C3=O)C2=O)cc1 (centres undefined)	-21%	-27%	.	-25%	40µM*	?
CCOc1ccc(Cl)cc1CN1CCOCC1	22%	13%	.	-17%	6%[12.7 µM]	-10%
CCN(CC(=O)Nc1c(F)cccc1F)C(=O)/C=C/c1ccc(C)o1	-15%	.	-12%	-1%	-43%	-18%
CCN1CCN(C(=S)c2ccc(Br)cc2)CC1	?	14µM*	3%	-13%	10%[0.501 µM]	-28%
COCCN(CCOC)c1nc(C)nc2c1nc(-c1ccccc1)n2CC1CCN(C)CC1	.	23%	.	.	.	.
Oc1c(C(c2ccccc2Cl)N2CCCC2)sc2nc(-c3ccco3)nn12 (centres undefined)	9%	.	.	?	-22%[59 µM]	-23%
N=c1sccn1CC(=O)Nc1ccc(SC(F)F)cc1	2%	-22%	1%	-17%	50µM*	-24%
Cc1onc(-c2ccccc2Cl)c1C(=O)O/N=C(\N)c1ccccc1	37%	12%	.	4%	47%	8%
Cc1cccc(C(=O)c2c(N)sc3c2CCC(C)C3)c1 (centres undefined)	?	?	-6%	1%	45µM*	?
CCCC[C@H]1CCCO[C@@](C(=O)NCc2cc(C)n(C)n2)(C(F)(F)F)C1	36%	11%	.	.	.	-9%
O=C(CCn1c(=O)c2ccccc2n(Cc2ccc(F)cc2Cl)c1=O)NCc1ccc2c(c1)OCO2	33%	.	.	1%	17%[59 µM]	9%
COc1ccc(S(=O)(=O)N2CCN(CC(=O)Nc3cccc(OC)c3)CC2)cc1	12%[57 µM]	5%	.	-17%	15%	-6%
Cc1ccsc1C=Nc1ccc(O)cc1	?	?	?	40µM*	13µM*	79µM*
